Assay results reported in PubChem BioAssay AID493168 (National Center for Advancing Translational Sciences (NCATS), 2011).
Inconclusive results are not listed. Active and inactive are the calls of the source. The call rests on the fitted dose curve; in most records, active means well fitted inhibition curve with a large enough effect; inconclusive means small, poorly fitted or top-dose-only effect, or effect the other way; inactive means flat fitted curve, though single readings scatter.

Target: Ubiquitin carboxyl-terminal hydrolase 2 (Homo sapiens) (UniProt O75604)
Assay: Confirmation Assay for Inhibitors of Ubiquitin-specific Protease USP2a Using CHOP2 as the Reporter; further: nearly all actives have a fitted effect of over 55% in size;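 on activity change, negative = inhibition: plate controls were DMSO wells for no effect and full inhibition by NEM control for full effect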
Conditions: USP2 core, Ub-CHOP2 coupled reporter fluorescence; series mostly up to 38.3 µM; activity change, negative = inhibition: at the top concentration
How it was run: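 USP2 core (10 nM final) was preincubated with compound for 30 min at RT in Tris-HCl pH 8.0, CaCl2, beta-mercaptoethanol, CHAPS. Ub-CHOP2 and reporter substrate (25 nM final each) were added, and fluorescence (Ex 485/Em 531 nm) was read after 60 min.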
Potency means the concentration at half of the fitted maximal effect.

Chain of Ubiquitin carboxyl-terminal hydrolase 2 (Homo sapiens) (O75604 whole entry, looked up): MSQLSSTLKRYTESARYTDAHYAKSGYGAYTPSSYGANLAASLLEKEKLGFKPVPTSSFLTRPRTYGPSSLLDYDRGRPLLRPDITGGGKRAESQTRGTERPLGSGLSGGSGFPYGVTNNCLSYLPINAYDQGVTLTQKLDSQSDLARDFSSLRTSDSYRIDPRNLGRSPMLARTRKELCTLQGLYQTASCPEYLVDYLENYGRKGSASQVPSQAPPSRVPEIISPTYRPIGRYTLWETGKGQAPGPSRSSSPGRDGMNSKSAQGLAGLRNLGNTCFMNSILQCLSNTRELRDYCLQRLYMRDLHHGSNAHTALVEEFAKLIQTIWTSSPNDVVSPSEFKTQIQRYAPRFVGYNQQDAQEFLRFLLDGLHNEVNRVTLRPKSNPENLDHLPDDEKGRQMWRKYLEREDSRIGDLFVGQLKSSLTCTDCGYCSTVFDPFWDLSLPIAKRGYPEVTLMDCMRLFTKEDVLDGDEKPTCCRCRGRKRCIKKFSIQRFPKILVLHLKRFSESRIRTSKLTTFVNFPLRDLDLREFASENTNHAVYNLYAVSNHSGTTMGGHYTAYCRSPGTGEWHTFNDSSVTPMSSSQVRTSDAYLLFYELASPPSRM

Structure (SMILES) | activity change, negative = inhibition | Potency
CC1(C)CC(=O)C2=C(C1)NCN(CCCN1CCOCC1)C2 | 0.351% (inactive) | –
CCOC(=O)c1sc(NC(=O)Nc2ccccc2)cc1C | 2.01% (inactive) | –
Cc1ccc(C(=O)CSc2nnc(CNc3nc(-c4ccccc4)cs3)n2C)cc1 | -6.56% (inactive) | –
CCc1c(O)nc(SCC(=O)Nc2ccccc2OC)[nH]c1=O | 3.26% (inactive) | –
CCn1c(=O)c(C(=O)Nc2ccccc2S(N)(=O)=O)c(O)c2ccccc21 | – | 13.1 µM (active)
O=C(COc1ccccc1)NCc1nnc(SCC(=O)Nc2nccs2)n1-c1ccccc1 | -4.3% (inactive) | –
COC(=O)C1Sc2[nH]c(=O)sc2C(c2ccc(Cl)cc2)C1C(=O)OC (stereo not given) | 0.734% (inactive) | –
COc1ccc(Cc2nnc(NC(=O)Cc3cccs3)s2)cc1 | – | 11.7 µM (active)
O=C(COc1ccccc1)NCCSc1ccccc1 | -2.69% (inactive) | –
Cn1c(=O)c2c(nc(CN3CCN(C(=O)c4ccco4)CC3)n2CCCc2ccccc2)n(C)c1=O | 1.35% (inactive) | –
O=C(Nc1ccc(Nc2ccncc2)cc1)c1ccc(Nc2ccnc3ccc([N+](=O)[O-])cc23)cc1[N+](=O)[O-] | -16.8% (inactive) | –
Cc1cc(C)c(NC(=O)C[N+](C)(C)CC(O)COc2cccc3ccccc23)c(C)c1 (stereo not given) | 0.237% (inactive) | –
COc1ccc(-c2nc(C#N)c(NCC3CCCO3)o2)cc1OC (stereo not given) | -2.32% (inactive) | –
COc1ccc(OCC(=O)Nc2ccccc2OC)cc1 | 7.41% (inactive) | –
CCCn1c(N2CCN(Cc3cccc(C)c3)CC2)nc2c1c(=O)[nH]c(=O)n2C | -0.381% (inactive) | –
CCOC(=O)N1CCC(NC(=O)c2ccc(OC)c(CN3CC(=O)N4CCCC4C3=O)c2)CC1 (stereo not given) | -1.63% (inactive) | –
CC(=O)c1ccc(Nc2ncnc3c2oc2ccccc23)cc1 | 6.35% (inactive) | –
C#CCOCCOCCOCCNc1nc(N2CCN(C(=O)CCCCCCCCCCNC(=O)[C@@H](CCC(=O)O)n3cc(CCCCCN)nn3)CC2)nc(N2CCN(C(=O)CCCCCCCCCCNC(=O)[C@H](CCCCN)n3cc(C[C@@H](C)CC)nn3)CC2)n1 | – | 5.21 µM (active)
O=c1oc2ccccc2n1Cn1c(=O)oc2ccccc21 | 2.63% (inactive) | –
O=C(NC(=S)N1CCCc2ccccc21)c1ccc([N+](=O)[O-])cc1 | -6.36% (inactive) | –

Structure (SMILES) | activity change, negative = inhibition | Potency
Cc1cc(C)cc(C(=O)Nc2ccc(N3CCCC3)cc2)c1 | -18.2% (inactive) | –
CCCSCCCNC(=O)CC1Oc2ccccc2NC1=O (stereo not given) | -2.19% (inactive) | –
Cc1cccc(NCc2nc(-c3ccccc3)no2)c1 | -0.935% (inactive) | –
Cc1c(C(=O)Nc2ccc3c4c(cccc24)CC3)cccc1[N+](=O)[O-] | 1.37% (inactive) | –
CC(=O)Nc1cc[n+](CC(=O)c2ccc(Cl)cc2)cc1 | 2.54% (inactive) | –
O=C(COC(=O)c1ccc(NS(=O)(=O)c2cccs2)cc1)Nc1nc2c(F)c(F)c(F)cc2s1 | – | 6.56 µM (active)
O=C1OC[C@@H]2CCCN2C(=O)[C@@H](CC(=O)N(CCO)Cc2ccccc2)C/C=C\C[C@@H]1Cc1ccc(F)cc1 | 2.66% (inactive) | –
Cc1ccc(CNC(=O)CCNS(=O)(=O)c2ccc(C)cc2)cc1 | -2.25% (inactive) | –
O=C(O)c1cccc(S(=O)(=O)NNc2ccccc2C(F)(F)F)c1 | 1.51% (inactive) | –
COc1cc(C)c(S(=O)(=O)NCc2ccc3c(c2)OCO3)cc1C | 5.8% (inactive) | –
CCn1nnnc1SCC(=O)Nc1cccc(C)n1 | 1.28% (inactive) | –
O=C(Cc1ccc(S(=O)(=O)N2CCOCC2)s1)Nc1nc2c(s1)CCCC2 | – | 14.7 µM (active)
O=c1cc(CO)oc(CN2CCN(Cc3ccccc3)CC2)c1O | -0.374% (inactive) | –
Cc1ccc(C(=O)NCCNS(=O)(=O)c2ccccc2)cc1 | 3.38% (inactive) | –
CCc1nnc(NC(=O)CSc2nccn2-c2cccc(C)c2)s1 | -0.395% (inactive) | –
Cc1ccc(/C=N/NC(=O)c2cc(-c3ccc(C)o3)[nH]n2)cc1 | -3.8% (inactive) | –
O=C(OCC1OC(n2ncc(=O)[nH]c2=O)C(OC(=O)c2ccccc2)C1OC(=O)c1ccccc1)c1ccccc1 (stereo not given) | – | 13.1 µM (active)
O=C(Nc1cccc(Cl)c1)Nc1nnc(CC2=CCCCC2)s1 | 1.35% (inactive) | –
CC1CCCC(NC(=O)C2N(CCCN3CCCC3)C(=O)C3C(C(=O)Nc4ccc(Cl)cc4)C4C=CC32O4)C1C (stereo not given) | 0.321% (inactive) | –
COc1ccccc1C(=O)n1nc(-c2cccnc2)nc1NCc1ccccc1 | – | 5.85 µM (active)
